Assay results as given in the supplement of paper PMC11577813, “Eurasian spruce bark beetle detects lanierone using a highly expressed specialist odorant receptor, present in several functional sensillum types” (BMC Biology, 2024).
± gives the standard deviation of the averaged measurements.

Columns and labels:
Test in all cases: net action potential response of A-neuron (blank-subtracted) (spikes/s (Hz)); higher = stronger excitation
Settings in all cases: 10 µg on filter paper; neuron: A neuron (large spike amplitude)
[1] = tested on: (+)-isopinocamphone A-neuron OSN class
How it was run: (§1)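 Live lab-reared adult Ips typographus each had one antenna fixed, and single sensillum recordings were made with tungsten electrodes under a humidified, charcoal-filtered airstream of 1.8 L/min. A 0.5 s pulse at 0.3 L/min delivered each compound, 10 μg in paraffin oil on filter paper inside a pipette, and spikes were counted in 0.5 s windows. In AutoSpike, spikes from the large-amplitude A-neuron or the small-amplitude B-neuron were counted, the pre-stimulus count was subtracted, and the result was converted to spikes/s, blank-subtracted and averaged across sensilla, of which there were 1–4.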

[2] = tested on: (5S,7S)-trans-conophthorin A-neuron OSN class
How it was run: as §1

[3] = tested on: myrcene A-neuron OSN class
How it was run: as §1

[4] = tested on: p-cymene A-neuron OSN class
How it was run: as §1

C=CCc1ccc(OC)cc1 [Estragole]
net action potential response [1]: -1.33 ± 1.1 | net action potential response [2]: -0.5 ± 6.6 | net action potential response [3]: -2 | net action potential response [4]: 9.33 ± 7

Cc1ccccc1 [Toluene]
net action potential response [1]: 0.667 ± 3.1 | net action potential response [2]: 4 ± 2.3 | net action potential response [3]: 6 | net action potential response [4]: 2 ± 4

O=Cc1ccccc1 [Benzaldehyde]
net action potential response [1]: 21.3 ± 15 | net action potential response [2]: -4 ± 2 | net action potential response [3]: 4 | net action potential response [4]: 2 ± 2
